KDM5B inhibitor: blocks human KDM5B histone demethylase activity. hit rate 2.6% among 220,000. KDM5B demethylase, FDH-coupled NADH fluorescence (FDH is formaldehyde dehydrogenase). Potency, µM (titrated, usually from 57.7 µM), usual class: inhibitors. AID 1347165; active means well fitted inhibition curve with a large enough effect; further: 0% is about no effect; nearly all actives have a fitted effect of over 70% in size
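Coupled FDH/NAD⁺ fluorescence readout. KDM5BΔAP 200 nM final; compound titration, 10 min RT preincubation; substrate mix 12.5 µM H3K4me3, 25 µM 2-OG, 50 µM Fe(II), 100 µM ascorbate, 0.25 mM NAD⁺, 0.25 U/mL FDH; ΔRFU over 30 min.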
An asterisk follows results filed as active. Shown is part of a subset that was picked to be rich in hits. Potency means the concentration at half of the fitted maximal effect.

Screening CN1CCCC2(C1)CN(Cc1cccnc1)c1ccc(C(=O)NCC3CCCCC3)cc12 (centres undefined) returned KDM5B inhibitor inactive.
Screening Cc1cnc(-c2cccnc2)n1CC1CCN(CC2CC2)CC1 returned KDM5B inhibitor inactive.
`CN1c2cccnc2CN(C2CCC(CO)CC2)CC[C@H]1CO` (some centres undefined) gave KDM5B inhibitor inactive.
For NS(=O)(=O)c1ccc(C(=O)NC(Cc2ccncc2)C2CC(O)C2)cc1 (centres undefined) the results were KDM5B inhibitor inactive.
For Cc1cc(NCc2nc(-c3cccs3)no2)ccc1-n1cnnn1 the results were KDM5B inhibitor inactive.
`CC1CCCCC1NC(=O)C1CC1C` (centres undefined) gave KDM5B inhibitor inactive.
CC(C)c1cc(-c2nc(-c3ccc4c(c3)OCO4)no2)n[nH]1 was read as KDM5B inhibitor inactive.
For O=C(COc1ncnc2ccccc12)Nc1ccccc1 the results were KDM5B inhibitor inactive.
For O=c1c2cc3c(cc2nc(SCc2nc(-c4ccccc4Cl)no2)n1Cc1ccco1)OCO3 the results were KDM5B inhibitor inactive.
COC(=O)CNC(=O)c1nc(-c2ccc(F)cc2)c2cnccn12 was read as KDM5B inhibitor 39.8µM*.
`COc1ccc(NC(=O)C2(C)CCc3cnc(N4CCOCC4)nc32)cc1` (centres undefined) gave KDM5B inhibitor 39.8µM*.
`CC1(C(=O)NCCc2ccccn2)CCc2cnc(NCc3ccccc3)nc21` (centres undefined) gave KDM5B inhibitor 31.6µM*.
Screening CCc1nc2c(=O)n(CC(=O)N(CC)Cc3ccccc3)nc(C)c2s1 returned KDM5B inhibitor inactive.
`CSc1cccc(-n2ccnc2-c2cc3n(n2)CCCNC3)c1` gave KDM5B inhibitor inactive.
For CCSc1nc(N)c2c3c(sc2n1)CCCC3C (centres undefined) the results were KDM5B inhibitor inactive.
Screening COc1cccc(Nc2cc3c(cn2)CN(Cc2cccnc2)CCN3)c1 returned KDM5B inhibitor inactive.
`Cc1ccc2c(C)c(C(=O)Nc3cccc4cccnc34)oc2c1` gave KDM5B inhibitor inactive.
Cc1ccccc1CNC(=O)c1ccco1 was read as KDM5B inhibitor inactive.
`c1ccc(CNc2ncc(-c3ccc(N4CCOCC4)cc3)c3c2OCC3)cc1` gave KDM5B inhibitor 39.8µM*.
`O=C(NCC1(COc2cccnc2)C[C@@H](O)[C@@H](O)C1)c1ccc(F)cc1` (some centres undefined) gave KDM5B inhibitor inactive.
For Cc1ccc(C(=O)NCc2ccncc2)c(C)c1 the results were KDM5B inhibitor inactive.
`Cc1ccc(CC(=O)Nc2ccc(C(=O)N3CCCCC3)cc2)cc1` gave KDM5B inhibitor inactive.
Screening CCOC(=O)c1cnc2ccc(OC)cc2c1Nc1ccc(C(C)=O)cc1 returned KDM5B inhibitor inactive.
O=C(Nc1ccc(F)c(F)c1)c1ccc2ccccc2n1 was read as KDM5B inhibitor inactive.
`CC(C)CCN1CCC2(C1)NC(=O)c1ccccc1CO2` (centres undefined) gave KDM5B inhibitor inactive.
`CN(C)C[C@@H]1CN(S(C)(=O)=O)C[C@H]1NC(=O)c1ccc(Cl)s1` gave KDM5B inhibitor inactive.
For Cc1cccc2c(=O)n(CC(=O)Nc3ccc4oc(C(C)C)nc4c3)cnc12 the results were KDM5B inhibitor inactive.
`CCn1c(SCc2cc3c(cc2Br)OCO3)nc2cc(S(N)(=O)=O)ccc21` gave KDM5B inhibitor inactive.
For COc1ccc(CCC(=O)N[C@@H]2CN(c3ncccn3)C[C@H]2CN(C)C)cc1 the results were KDM5B inhibitor 22.4µM*.
For Cc1ccc(/C(O)=C2\C(=O)C(=O)N(CCCO)C2c2ccc(Br)cc2)cc1 (centres undefined) the results were KDM5B inhibitor inactive.
For COc1ccc(C(=O)NCc2nnc3ccc(-c4ccc(C)c(C)c4)nn23)cc1 the results were KDM5B inhibitor 20µM*.
`CN(C)c1nc2c(c(=O)[nH]1)CCN(Cc1ccc(F)c(Br)c1)CC2` gave KDM5B inhibitor inactive.
`COc1cc(C(=O)Nc2nc3c(s2)C[C@]2(C)CC[C@@H]4[C@H](OC(=O)[C@H]4C)[C@H]2[C@@H]3C)cc(OC)c1OC` gave KDM5B inhibitor 28.2µM*.
Screening C#CCNC(=O)c1nc(-c2ccsc2)c2cnccn12 returned KDM5B inhibitor 31.6µM*.
Screening O=C(N[C@@H]1CCOC[C@H]1O)c1cnn2cc(CCO)cnc12 returned KDM5B inhibitor 28.2µM*.
For Fc1cccc(OCc2nnc(-c3ccc(Br)cc3)o2)c1 the results were KDM5B inhibitor inactive.
For Cc1c(-c2ccccc2)[nH]c2c(CNC(=O)CCn3cnnn3)cc(Cl)cc12 the results were KDM5B inhibitor 25.1µM*.
COCc1nc(C2CCCN(C(=O)c3ccc(C)cc3)C2)no1 (centres undefined) was read as KDM5B inhibitor inactive.
CN(C)Cc1nnc(C2CC(NC(=O)c3cc(-c4cccn4C)n[nH]3)C2)n1C (centres undefined) was read as KDM5B inhibitor inactive.
Screening N#Cc1ccc(C(=O)OCC(=O)c2ccc3c(c2)OCCO3)cc1 returned KDM5B inhibitor inactive.
For CCc1ccc(NC(=O)Cn2c(N3CCC(C)CC3)nc(C)cc2=O)cc1 the results were KDM5B inhibitor inactive.

Compound activity (PubChem BioAssay)
